Experimental findings from PubChem BioAssay (NCATS) are described below.

Results filed as inconclusive are left out. The source made the active and inactive calls. Unless noted, calls follow the shape of the full dose curve.

Experiment [1] has as its target Bile acid receptor (Homo sapiens) (UniProt Q96RI1). Nature of the experiment: qHTS assay for small molecule antagonists of farnesoid X receptor signaling (AID 588526). Also: % is scaled to controls: 0 for no effect and ±100 for the full control effect. The method in brief:
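Concentration-response titrations were fitted to the Hill equation for half-maximal inhibition and maximal response, with data normalised to 50 uM chenodeoxycholic acid and DMSO control wells. Cells: FXR-UAS-bla HEK293T, dialyzed FBS.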
On the technique in general: Quantitative high-throughput screening tests each substance at several concentrations.

For experiment [2] the target is unchanged. As to the kind of experiment: qHTS assay for small molecule agonists of farnesoid X receptor signaling (AID 588527).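 Also: series mostly up to about 77 µM; 0% = vehicle basal and 100% = reference agonist.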 The conditions noted are these: HEK293T FXR-UAS-bla, beta-lactamase ratio, 16 h; activation: stronger effect = higher value. An outline of the steps:
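FXR-UAS-bla HEK293T cells (10% dialyzed FBS) preincubated 5-7 h at 37 C, then compounds at up to 92 uM for 16 h at 37 C. CCF4 beta-lactamase read-out after 2 h RT. Normalized to chenodeoxycholic acid (100 uM) and DMSO; Hill fit gave EC50 and efficacy.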

The target of experiment [3] is Peroxisome proliferator-activated receptor gamma (Homo sapiens) (UniProt P37231). As to the kind of experiment: qHTS assay for small molecule antagonists of peroxisome proliferator-activated receptor gamma signaling (AID 588537; active = well fitted inhibition curve with a large enough effect in the signal ratio, with a control signal flat, not every such curve was filed as active; the % refers to the signal ratio;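 also: reporter cells co-stimulated with 50 nM rosiglitazone agonist during compound treatment; % of control where 0% means no effect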). An outline of the steps:
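PPAR-gamma-UAS-bla HEK293 cells (3000/well, 1% charcoal/dextran-stripped FBS) were preincubated 6-6.5 h at 37 C, given titrated compounds, then stimulated with 50 nM rosiglitazone for 16 h. Beta-lactamase activity was read with CCF4 dye; IC50 came from Hill fits.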

Experiment [4] concerns the target Vitamin D3 receptor (Homo sapiens) (UniProt P11473). Nature of the experiment: qHTS assay for small molecule agonists of vitamin D receptor signaling (AID 588543).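 Also: 0% = DMSO basal and 100% = reference agonist control.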 An outline of the steps: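 β-lactamase reporter, VDR-UAS-bla HEK293T, agonist mode. Cells plated 5 h at 37 °C, compound titration 16 h at 37 °C, CCF4 dye 2 h RT, ratio 460/530 nm. Hill fit → EC50, efficacy vs 50 nM 1α,25-(OH)2D3.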

Experiment [5] in a line: qHTS assay for small molecule agonists of retinoid X receptor alpha signaling (AID 588544). The conditions noted are these: HEK293T RXRa-UAS-bla, beta-lactamase reporter, 18 h; 530 nm emission.
The nature of experiment [6]: qHTS assay for small molecule activators of the human pregnane X receptor (PXR) signaling pathway (AID 720659; call rule not given here; also: 0% is about no effect).
Experiment [7] has as its target Vitamin D3 receptor (Homo sapiens) (UniProt P11473). Nature of the experiment: qHTS assay for small molecule antagonists of vitamin D receptor signaling (AID 588541).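 Also: receptor activated by calcitriol during compound treatment; series mostly up to about 77 µM; % is scaled to controls: 0 for no effect and ±100 for the full control effect.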 An outline of the steps: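 VDR-UAS-bla HEK293T cells (2000/well, 2% charcoal-stripped FBS) were treated with titrated compounds plus 1-alpha,25-dihydroxyvitamin D3 (50 nM or 3 nM final) for 16 h at 37 C. CCF4 beta-lactamase fluorescence was read; Hill fits gave IC50.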

Experiment [8] is described as follows: qHTS assay for small molecule agonists of the antioxidant response element (ARE) signaling pathway (AID 651741; active = well fitted activation curve with a large enough effect in the signal ratio; the % refers to the signal ratio; also: potency is read from the fitted curve at half-maximal effect; as to activation: % of control where 0% means no effect). An outline of the steps: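 ARE-bla HepG2 cells (beta-lactamase reporter under ARE control) were plated at 2,000 cells/well, preincubated 5 h at 37 C/5% CO2, then treated with DMSO-dissolved compounds for 16 h at 37 C; LiveBLAzer B/G FRET substrate added, fluorescence read after 2 h at room temperature.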

Experiment [9] in a line: qHTS assay for small molecule activators of the nuclear factor-kappa B (NF-kB) signaling pathway (AID 651749; active = well fitted activation curve with a large enough effect in the signal ratio; the % refers to the signal ratio; also: series mostly up to about 77 µM; % of control where 0% means no effect). The conditions noted are these: NF-kB-bla ME-180 cells, beta-lactamase FRET ratio, 16 h; activation: stronger effect = higher value. An outline of the steps: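 ME-180 cells stably carrying a beta-lactamase reporter under an NF-kB response element were exposed to compound or DMSO vehicle for 16 hr at 37C, 5% CO2. Pathway activation was read by FRET, since reporter expression disrupts FRET.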

The target of experiment [10] is Cytochrome P450 3A4 (Homo sapiens) (UniProt P08684). As to the kind of experiment: qHTS Assay for Inhibitors and Substrates of Cytochrome P450 3A4 (AID 884; active = well fitted curve in the direction sought with a large enough effect; an effect the other way counts as inactive or inconclusive; also: potency is read from the fitted curve at half-maximal effect; nearly all actives have a fitted effect of over 50% in size). An outline of the steps:
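20 nM human CYP3A4 with 25 uM Luciferin-PPXE (at KM) in 200 mM KPO4, preincubated 10 min with compound; NADPH regeneration started a 60 min RT reaction. Luciferin detected by luminescence, normalized to 57 uM ketoconazole as full inhibition.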

The target is the same in experiment [11]. As to the kind of experiment: qHTS Assay for Activators of Cytochrome P450 3A4 (AID 885; active = well fitted curve in the direction sought with a large enough effect; an effect the other way counts as inactive or inconclusive; also: nearly all actives have a fitted effect of over 65% in size). The method in brief: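 Human CYP3A4 (20 nM) with Luciferin-PPXE at 25 uM (its KM) in 200 mM KPO4; 10 min compound preincubation, then NADPH regeneration and 60 min reaction at RT. Luciferin read by luminescence; normalized to 57 uM ketoconazole full inhibition.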

Bile acid receptor (Homo sapiens), sequence (Q96RI1 whole entry, looked up): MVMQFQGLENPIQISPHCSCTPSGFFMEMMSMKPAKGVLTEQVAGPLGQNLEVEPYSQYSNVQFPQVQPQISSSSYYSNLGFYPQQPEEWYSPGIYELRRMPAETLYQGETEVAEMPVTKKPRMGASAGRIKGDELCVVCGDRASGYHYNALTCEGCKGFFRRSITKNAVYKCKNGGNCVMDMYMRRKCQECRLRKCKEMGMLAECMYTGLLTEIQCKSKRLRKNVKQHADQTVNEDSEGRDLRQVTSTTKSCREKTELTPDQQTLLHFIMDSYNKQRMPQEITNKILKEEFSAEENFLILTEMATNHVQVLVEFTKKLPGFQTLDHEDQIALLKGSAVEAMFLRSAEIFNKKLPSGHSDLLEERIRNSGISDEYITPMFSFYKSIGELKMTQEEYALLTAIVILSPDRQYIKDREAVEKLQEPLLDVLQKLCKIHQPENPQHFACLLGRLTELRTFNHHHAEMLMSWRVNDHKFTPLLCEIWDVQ
Peroxisome proliferator-activated receptor gamma (Homo sapiens), sequence (P37231 whole entry, looked up): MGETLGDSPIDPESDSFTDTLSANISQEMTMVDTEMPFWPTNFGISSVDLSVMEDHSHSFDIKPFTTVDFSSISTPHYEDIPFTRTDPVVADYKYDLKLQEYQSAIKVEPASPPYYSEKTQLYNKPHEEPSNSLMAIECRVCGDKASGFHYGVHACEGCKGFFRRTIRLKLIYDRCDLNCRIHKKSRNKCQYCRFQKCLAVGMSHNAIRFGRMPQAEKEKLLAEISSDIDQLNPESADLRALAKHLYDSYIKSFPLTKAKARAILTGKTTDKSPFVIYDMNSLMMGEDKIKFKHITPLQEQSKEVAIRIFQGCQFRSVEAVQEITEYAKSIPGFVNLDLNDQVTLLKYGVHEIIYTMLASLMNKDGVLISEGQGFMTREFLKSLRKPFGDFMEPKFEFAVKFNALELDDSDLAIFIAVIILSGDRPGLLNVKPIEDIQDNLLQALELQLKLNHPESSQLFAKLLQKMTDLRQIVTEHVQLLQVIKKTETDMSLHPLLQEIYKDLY
Vitamin D3 receptor (Homo sapiens), sequence (P11473 whole entry, looked up): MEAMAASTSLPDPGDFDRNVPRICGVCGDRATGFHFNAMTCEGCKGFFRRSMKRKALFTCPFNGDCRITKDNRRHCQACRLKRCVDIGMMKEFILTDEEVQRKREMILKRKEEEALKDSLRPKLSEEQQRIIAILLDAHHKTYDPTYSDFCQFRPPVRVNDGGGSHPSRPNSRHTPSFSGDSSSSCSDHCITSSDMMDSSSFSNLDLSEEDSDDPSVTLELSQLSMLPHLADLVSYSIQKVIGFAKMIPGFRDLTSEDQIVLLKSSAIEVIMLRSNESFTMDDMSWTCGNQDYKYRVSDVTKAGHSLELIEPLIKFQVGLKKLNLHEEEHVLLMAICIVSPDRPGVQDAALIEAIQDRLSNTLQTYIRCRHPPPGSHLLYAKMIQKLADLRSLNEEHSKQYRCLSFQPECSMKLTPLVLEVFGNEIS
Cytochrome P450 3A4 (Homo sapiens), sequence (P08684 whole entry, looked up): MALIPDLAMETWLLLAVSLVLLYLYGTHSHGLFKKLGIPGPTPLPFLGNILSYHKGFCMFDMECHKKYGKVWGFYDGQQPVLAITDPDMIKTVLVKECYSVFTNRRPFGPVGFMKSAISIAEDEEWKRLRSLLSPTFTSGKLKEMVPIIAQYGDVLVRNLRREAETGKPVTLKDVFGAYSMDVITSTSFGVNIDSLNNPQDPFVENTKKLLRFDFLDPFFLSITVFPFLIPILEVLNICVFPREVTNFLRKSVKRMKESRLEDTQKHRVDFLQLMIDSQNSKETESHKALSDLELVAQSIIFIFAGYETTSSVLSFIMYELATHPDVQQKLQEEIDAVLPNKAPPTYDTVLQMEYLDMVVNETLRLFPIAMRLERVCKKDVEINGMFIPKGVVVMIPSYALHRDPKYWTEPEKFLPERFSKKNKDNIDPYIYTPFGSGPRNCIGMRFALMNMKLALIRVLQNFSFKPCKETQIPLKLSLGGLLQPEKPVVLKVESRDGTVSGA

On to `CNC(=O)Oc1cccc(N=CN(C)C)c1`, for which the Potency result in [1] and in experiment [3] was “inactive” in each case. Moreover, in experiment [2], the activation is -2.76% (inactive). Besides, the molecule was classed as inactive in experiment [4] and in experiment [6]. For the same molecule, the max response in experiment [5] was determined as 1.64%.

`Cn1c(-c2ccccc2)cc(-c2ccccc2)[n+]1C`: the Potency result in [3] and in experiment [7] was “inactive” each time. Also, the molecule was classed as inactive in experiment [4]. Also, the max response in experiment [5] amounted to 12.1%.

In the case of `CNP(=O)(OC)Oc1ccc(C(C)(C)C)cc1Cl` (configuration not stated), in [7], the Potency result was “inactive”. The outcome in experiment [4] was inactive. In addition, the max response in experiment [5] came to 10.3%. In experiment [8], the Potency is 61.1 µM (active). Moreover, the activation in [9] was 1.2% (inactive).

Take `O=C(Nc1ccccc1)Nc1cnns1`: the Potency result in [1] and in experiment [7] was “inactive” in each case. The activation is -0.107% (inactive) in experiment [2] and 0.693% (inactive) in experiment [9].

With `O=S(=O)(c1ccc(Cl)cc1)c1cc(Cl)c(Cl)cc1Cl`, the activation in experiment [2] is 3.42% (inactive); in experiment [9], 1.59% (inactive). Also, the molecule was called inactive in experiment [4]. In addition, the Potency in experiment [8] was 27.3 µM (active).

`CO/N=C(/C(=O)OC)c1ccccc1COc1ccccc1C`: the outcome in experiment [4] and in experiment [6] was inactive. Further, in [5], the max response amounted to 13.9%. For the same molecule, the Potency in [8] was 12.2 µM (active). Also, the activation in [9] was -0.43% (inactive).

On to `CON(C)C(=O)Nc1ccc(Cl)c(Cl)c1`, for which the Potency entry in experiment [7] is “inactive”. Further, the max response in [5] was -3.25%. In addition, the activation in experiment [9] was -2.01% (inactive).

`CCOP(=S)(OCC)SCn1c(=O)oc2cc(Cl)ccc21`: the Potency in experiment [10] is 0.794 µM (active); in experiment [8], 27.3 µM (active). Moreover, the Potency result in [11] and in experiment [7] was “inactive” throughout. Moreover, the activation in [2] is -2.19% (inactive).

For `CC(C)OC(=O)C(O)(c1ccc(Br)cc1)c1ccc(Br)cc1`, the activation in [2] is 5.65% (inactive). Also, the outcome in experiment [4] was inactive.

Regarding `CC1(C)C(C(=O)OC(C#N)c2cccc(Oc3ccccc3)c2)C1(C)C` (configuration not stated), the activation in experiment [2] is 5.5% (inactive); in experiment [9], 2.53% (inactive). Moreover, the Potency result in [7] is “inactive”. Besides, the call in [4] was inactive. Also, in experiment [5], the max response is -5.14%.

Turning to `CCCCOC(=O)[C@@H](C)Oc1ccc(Oc2ccc(C#N)cc2F)cc1`, the Potency entry in experiment [3] is “inactive”. For the same molecule, the outcome in experiment [4] and in [6] was inactive. Further, the max response in experiment [5] is 10.2%. Besides, in [9], the activation is 0.919% (inactive).

As to `Clc1ccc(C2(Cn3cncn3)CC(Br)CO2)c(Cl)c1` (configuration not stated), the Potency result in experiment [1], in experiment [3] and in [7] was “inactive” throughout. For the same molecule, the call in [4] was inactive. Besides, the activation in experiment [9] was -2.79% (inactive).

`CCC(C)(C)c1ccc(O)c(C(C)(C)CC)c1`: in experiment [1], the Potency result is “inactive”. The Potency in [8] is 61.1 µM (active).

Consider `COc1cc(OC)nc(NC(=O)NS(=O)(=O)c2ncccc2OCC(F)(F)F)n1`, for which the Potency entry in experiment [1], in experiment [3], in [7] and in experiment [8] was “inactive” in each case. Also, the activation in experiment [2] is 0.378% (inactive); in [9], -0.186% (inactive). The max response in [5] was -19.3%.

For `CC(C)N(C(=O)COc1nnc(C(F)(F)F)s1)c1ccc(F)cc1`, in experiment [1], the Potency entry was “inactive”.

Take `N#CC(CCc1ccc(Cl)cc1)(Cn1cncn1)c1ccccc1` (configuration not stated): in experiment [4], the molecule was classed as inactive. Moreover, in experiment [8], the Potency was 68.6 µM (active). In experiment [9], the activation was 2.24% (inactive).

In the case of `C=CCOC(=O)C(C)(C)OC(=O)c1cc(-n2c(=O)cc(C(F)(F)F)n(C)c2=O)ccc1Cl`, in experiment [3], the Potency result was “inactive”. Also, the max response in [5] was -7.31%.

In the case of `CC(C)[C@@H](Nc1ccc(C(F)(F)F)cc1Cl)C(=O)OC(C#N)c1cccc(Oc2ccccc2)c1` (some centres not stated), in experiment [4], the outcome was inactive.

With `CC1(C)[C@H](C=C(Cl)Cl)[C@H]1C(=O)O[C@H](C#N)c1ccc(F)c(Oc2ccccc2)c1`, the Potency entry in experiment [3] and in experiment [7] was “inactive” in each case. The outcome in experiment [4] was inactive.

Turning to `CC1(C)CCC(Cc2ccc(Cl)cc2)C1(O)Cn1cncn1` (configuration not stated), the activation was 4.35% (inactive) in experiment [2] and -0.913% (inactive) in experiment [9]. For the same molecule, the Potency entry in [3] and in experiment [7] was “inactive” in each case. Also, in experiment [5], the max response is 16.6%.
